PubChem BioAssay (NCI)
This is part of a sample that, as a whole, favours compounds with a hit. Of some 83,000 tested, about 20% had one in any assay.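 Negative percent growth values reflect cell death: -40 means 40% of the cells present at the start died, and -100 means all died.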 Values without a mark were called inactive. Activity calls are given as the source filed them. How the source made its calls: active means growth percent below 10; inactive means the rest.

The compounds below were run on MOLT-4 leukemia (assay: NCI-60 one-dose screen, 48 h (100 = growth as untreated, 0 = no growth, -100 = all killed)). Conditions: 10 µM.
Compound `Cc1ccc(C(=O)N/C(=C2/OCCN2C)[P+](c2ccccc2)(c2ccccc2)c2ccccc2)cc1` has a growth of 84.4%. `CN(C)c1ccc(/C=C/c2nc3ccccc3c(=O)n2CC(=O)Nc2ccc(Cl)cc2)cc1` was tested, and the growth was 74.7%. For `Cc1ccc(CNC(=O)Cc2ccc3c(c2)CN(C2CCC(=O)NC2=O)C3=O)cc1` (configuration not stated), the growth was -24.9% (active). `Cc1ccn2c(C(=O)c3ccccc3)cc(-c3cc(-c4ccc(N(C)C)cc4)c(C#N)c(N)n3)c2c1` was tested, and the growth was 82.9%. In the case of `CCOP(=O)(OCC)O[C@H]1CCC(=O)[C@@H]2[C@H]1[C@H]1C[C@@H]3[C@@]4(C)CCCC(C)(C(=O)OC)[C@@H]4CC[C@@]23C=C1C(C)C` (some centres not stated), the growth was 30%. In the case of `C#CCNC(=O)CCC(=O)OC[C@]12CC[C@@H](C(=C)C)[C@@H]1C1CC[C@@H]3[C@@]4(C)CCCNC(C)(C)[C@@H]4CC[C@@]3(C)[C@]1(C)CC2` (some centres not stated), the growth was -3.06% (active). In the case of `C/C(=N\N=C\c1ccc(N(C)C)cc1)c1ccc2c(c1)Nc1ccccc1S2`, the growth was 34.3%. In the case of `O=C(Nc1ccc(Cl)c([N+](=O)[O-])c1)Nc1ccc(Cl)c([N+](=O)[O-])c1`, the growth was 21.7%. With `COc1ccc(CN2[C@H](C(=O)NCc3ccc(C(=O)NO)cc3)Cc3c([nH]c4ccccc34)[C@H]2C2CC2)cc1` the growth was 26.6%. `O=C(NO)c1ccc(CNC(=O)[C@H]2Cc3c([nH]c4ccccc34)[C@H](c3ccc(Cl)cc3)N2)cc1` was tested, and the growth was 5.97% (active). `O=C(Cn1nc(-c2ccccc2)ccc1=O)NN1C(=O)c2ccccc2C1=O` was tested, and the growth was 108%. In the case of `OCc1[nH]nc2cc(Nc3ncc4ccc(Br)c(OC5CCC(O)CC5)c4n3)ccc12` (configuration not stated), the growth was 1.17% (active). In the case of `COc1cc2c3c(n(CCCNCCO)c(=O)c2cc1OC)-c1nc2c(cc1C3=O)OCO2`, the growth was -14.4% (active). Work on `COc1ccc(CN2[C@H](C(=O)NCCCCCCC(=O)NO)Cc3c([nH]c4ccccc34)[C@H]2C2CC2)cc1` yielded a growth of 12.2%. For `COc1ccc(C2N(c3ccc(Br)cc3)N=C(C(C)=O)N2[C@H]2[C@H](OC(C)=O)O[C@H](COC(C)=O)[C@@H](OC(C)=O)[C@@H]2OC(C)=O)cc1` (some centres not stated), the growth was 54.6%. For `CN1C(=O)N(C)C2SC(N/N=C/c3cccs3)=NC21` (configuration not stated), the growth was 33.4%. For `Cc1cc(C)nc(/N=C(\N)Nc2ccc(S(=O)(=O)Nc3nc(C)cc(C)n3)cc2)n1`, the growth was 104%. In the case of `O=C(Cc1ccc2c(c1)CN(C1CCC(=O)NC1=O)C2=O)NCCc1ccccc1` (configuration not stated), the growth was -13.2% (active). With `CCNCCCn1c2c(c3cc(OC)c(OC)cc3c1=O)C(=O)c1cc3c(nc1-2)OCO3` the growth was -14.2% (active). `O=C(CNc1nc(-c2ccccc2)cs1)Nc1ccc(Cl)cc1[N+](=O)[O-]` was tested, and the growth was 3.2% (active). For `Cc1ccc2nc(-c3ccc(-c4nnc(SCC(=O)Nc5ccc(Cl)cc5)o4)cc3)[nH]c2c1`, the growth was 35.6%. `Cc1ccc(C(=O)NNC(=O)CSc2nc3ccccc3c(=O)[nH]2)cc1` gave a growth of 96.4%. For `CN(C)CCNC(=O)OCCCCOc1cc(O)c2c(=O)cc(-c3ccccc3)oc2c1`, the growth was -42.1% (active). With `CCCCSc1nc(Nc2ccc(/C(C)=N/NC(N)=S)cc2)c(C#N)c(-c2ccccc2)n1` the growth was 47.3%. Work on `O=c1[nH]c2ccccc2cc1CSc1ccc(Nc2nccc(-c3ccc4c(c3)OCO4)n2)cc1` yielded a growth of 102%. For `COc1cc2oc(-c3cccc(C(=O)Nc4ccc(Cl)cc4)c3)cc(=O)c2c(OCCNC(=O)CNC(=O)OC(C)(C)C)c1OC`, the growth was 41.1%. Work on `Cc1ccc2nc(-c3ccc(-c4nnc(SCC(=O)Nc5ccc(Br)cc5)o4)cc3)[nH]c2c1` yielded a growth of 15.9%. With `COc1ccc(CN2[C@@H](C(=O)NCc3ccc(C(=O)NO)cc3)Cc3c([nH]c4ccccc34)[C@@H]2C)cc1` the growth was 11.3%. With `O=C(CNc1nc(-c2ccccc2)cs1)Nc1cccc(Cl)c1` the growth was 7.42% (active). In the case of `NS(=O)(=O)c1ccc(NC(=O)CSc2ccc(-c3ccc(Cl)cc3)nn2)c(Br)c1`, the growth was 90.6%. In the case of `Clc1ccc2c(N/N=C/c3c[nH]c4ccc(Br)cc34)ccnc2c1`, the growth was -48.7% (active). `Cc1ccc(-c2ccc(SCC(=O)Nc3ccc(S(N)(=O)=O)cc3Br)nn2)cc1` was tested, and the growth was 89.9%. Work on `CC(=O)Nc1ccc(-c2cn(-c3cccc(C(=O)Nc4cccc(OC(F)(F)F)c4)c3)nn2)cn1` yielded a growth of 109%. `CCOC(=O)N/C(=C1/OCCN1C)[P+](c1ccccc1)(c1ccccc1)c1ccccc1` was tested, and the growth was 83.7%. In the case of `O=C(NO)c1ccc(CNc2nc(-c3ccccc3)c3ccccc3n2)cc1`, the growth was 12.3%. `Cc1cc(C)nc(NS(=O)(=O)c2ccc(N/C(N)=N/c3nccc(-c4cccs4)n3)cc2)n1` was tested, and the growth was 96.8%. For `COc1cnc2c(c1)C(=O)c1c-2n(CCCNCCO)c(=O)c2cc(OC)c(OC)cc12`, the growth was 12.8%.
